High-throughput results deposited in PubChem by National Center for Advancing Translational Sciences (NCATS).
An excerpt weighted towards active compounds, which were near 7.5% of everything screened.
Rab9 prom act: Rab9 promoter activation; Huh7 Rab9 promoter-luciferase reporter, luminescence, 24 h; Potency, µM (doses to about 9.22 µM), hits mostly activators; actives 2.8% (n = 320,000); further: nearly all actives have a fitted effect of over 60% in size
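Rab9 promoter-driven luciferase in stably transfected Huh7 cells; 1500 cells/well rested 2 h, exposed to compound in DMSO for 24 h at 37 °C, 5% CO2. Luminescence read 10 min after adding luciferase reagent at ambient temperature.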
NPC1 prom act: activates the NPC1 promoter; actives 2.4% (n = 320,000); Potency, µM (top dose mostly 9.22 µM), hits mostly activators; Huh7 NPC1 promoter luciferase reporter, 24 h; AID 485313; further: nearly all actives have a fitted effect of over 60% in size
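Luminescence from an NPC1 promoter-driven luciferase reporter in stably transfected Huh7 cells was measured after 24 h compound treatment at 37 °C, followed by 10 min ambient incubation with luciferase detection reagent.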
ELG1 genotox: induces genotoxicity in HEK293T cells with luciferase-tagged ELG1 | HEK293T ELG1-luciferase reporter, luminescence, 16 h | Potency, µM (top dose mostly 46 µM), usual class: activators | actives 1.3% (n = 330,000); further: nearly all actives have a fitted effect of over 60% in size
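Genotoxic stress is detected as increased luminescence from luciferase-tagged ELG1 in HEK293T cells, measured with ONE-Glo after a 16 hr treatment at 37 °C.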
FLuc counter: counter-screen for miR-21 project: firefly luciferase inhibitors or activators; P08659; purified FLuc, Km substrates, luminescence inhibition; Potency, µM (doses to about 57.5 µM), actives largely listed as inhibitors; actives 6.9% (n = 360,000); AID 588342; further: nearly all actives have a fitted effect of over 55% in size
Target sequence (P08659 whole entry, looked up): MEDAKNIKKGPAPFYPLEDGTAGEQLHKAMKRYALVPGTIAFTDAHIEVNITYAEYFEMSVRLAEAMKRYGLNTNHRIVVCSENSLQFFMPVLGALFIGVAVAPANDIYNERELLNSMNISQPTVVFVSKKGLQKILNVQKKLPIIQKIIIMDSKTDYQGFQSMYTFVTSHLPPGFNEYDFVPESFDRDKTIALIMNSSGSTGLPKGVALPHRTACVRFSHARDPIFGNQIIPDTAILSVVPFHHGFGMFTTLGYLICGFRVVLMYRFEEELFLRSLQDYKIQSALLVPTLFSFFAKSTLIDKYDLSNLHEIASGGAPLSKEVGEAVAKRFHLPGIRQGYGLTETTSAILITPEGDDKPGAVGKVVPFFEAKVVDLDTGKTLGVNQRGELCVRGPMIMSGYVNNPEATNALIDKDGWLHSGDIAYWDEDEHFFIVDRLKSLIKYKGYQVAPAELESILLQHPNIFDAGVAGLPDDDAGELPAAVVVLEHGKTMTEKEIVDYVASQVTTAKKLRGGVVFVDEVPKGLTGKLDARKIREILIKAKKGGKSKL
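Purified P. pyralis luciferase, 10 nM final, with Km-level 10 uM D-luciferin and 10 uM ATP in 50 mM Tris acetate pH 7.5, 10 mM Mg acetate, 0.01% Tween-20, 0.05% BSA; 6-point qHTS titration about 60 µM downward; luminescence read.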
SMN2 splice up: increases expression of the SMN2 splice variant; HEK293 SMN2-luciferase splicing reporter, luminescence, 30-36 h; Potency, µM (top dose mostly 46.1 µM), hits mostly activators; actives 2.8% (n = 210,000); further: nearly all actives have a fitted effect of over 55% in size
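HEK293 cells carry an SMN2 minigene-luciferase reporter in which exon 7 inclusion puts luciferase in frame. Cells were seeded at 2000 cells/well, attached for 10-12 hours, then exposed to compounds for 30-36 hours at 37C before ONE-Glo luminescence.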
A number is an active result; [ ] = remark or other dose. The call rests on the fitted dose curve; in most records, active means well fitted curve in the direction sought with a large enough effect; inconclusive means small, poorly fitted or top-dose-only effect, or another doubt; inactive means no such curve, though single readings can be large; an effect the other way counts as inactive or inconclusive.

For Brc1ccc(-c2ccc(/C=N/Nc3nc4ccccc4[nH]3)o2)cc1 the results were Rab9 prom act inconclusive, NPC1 prom act inconclusive, ELG1 genotox inconclusive, FLuc counter 0.85µM and SMN2 splice up 7.9µM.
For CN(CC(=O)Nc1ccccc1C(=O)NC1CC1)Cc1ccco1 the results were Rab9 prom act inactive, NPC1 prom act inactive and ELG1 genotox inactive.
CSc1ccc(/C=N/NC(=O)c2cc(O)cc(O)c2)cc1 was read as Rab9 prom act inconclusive, NPC1 prom act inconclusive, ELG1 genotox inconclusive, FLuc counter 9.5µM and SMN2 splice up inconclusive.
For Brc1ccc(-c2csc(N3CCC(c4ccccc4)C3)n2)cc1 (centres undefined) the results were Rab9 prom act inconclusive, NPC1 prom act inconclusive, ELG1 genotox inactive, FLuc counter 6.01µM and SMN2 splice up inactive.
For CN(C)c1ccc(C(=O)Nc2ccc(CN3CCS(=O)(=O)CC3)cc2)cc1 the results were Rab9 prom act inactive, NPC1 prom act inactive, ELG1 genotox inactive and FLuc counter 13µM.
`Cc1ccc2nc(-c3cccc(NC(=O)c4cccc5c(Cl)cccc45)c3)oc2c1` gave FLuc counter 2.39µM and SMN2 splice up inactive.
Screening Cn1cnc2nc(NCCO)nc(NCc3ccccc3)c21 returned SMN2 splice up inactive.
For O=C(OCc1nc2ccccc2s1)c1cc2ccccc2oc1=O the results were Rab9 prom act inactive, NPC1 prom act inactive, ELG1 genotox inconclusive, FLuc counter 19µM and SMN2 splice up inactive.
`CC(Nc1ccc(Cl)cc1)C(=O)NN` (centres undefined) gave Rab9 prom act inactive, NPC1 prom act inactive, ELG1 genotox inactive and FLuc counter inactive.
`COc1ccc(OC)c(CCNc2ncnc3onc(C)c23)c1` gave FLuc counter inactive.
`COc1cccc(-n2ccnc2SCC(=O)N2CCc3ccccc32)c1` gave Rab9 prom act inactive, NPC1 prom act inactive, ELG1 genotox inactive, FLuc counter inactive and SMN2 splice up inactive.
Screening O=C(CSc1nc(=O)n(CCN2CCOCC2)c2c1CCCC2)Nc1ccc(F)cc1F returned Rab9 prom act inactive, NPC1 prom act inactive, ELG1 genotox inactive and FLuc counter inactive.
For COCc1cc(=O)[nH]c(Nc2nc3ccccc3o2)n1 the results were Rab9 prom act inactive, NPC1 prom act inconclusive, ELG1 genotox inconclusive, FLuc counter inconclusive and SMN2 splice up inactive.
Screening O=C(CCc1nnc(-c2ccc3c(c2)OCO3)o1)NC(c1ccccn1)C(F)(F)F (centres undefined) returned Rab9 prom act inactive, NPC1 prom act inactive, ELG1 genotox inactive and FLuc counter inactive.
Screening Cc1ccnc(NC(=O)c2ccc3c(c2)OCO3)c1 returned Rab9 prom act 0.447µM, NPC1 prom act 0.501µM, ELG1 genotox inconclusive and FLuc counter 2.13µM.
For O=C(Nc1ccc(N2CCOCC2)cc1)c1cccc(-n2cnnc2)c1 the results were Rab9 prom act inactive, NPC1 prom act inactive, ELG1 genotox inactive and FLuc counter inconclusive.
`Cc1cc2sc(C)[n+](CCCOS(=O)(=O)O)c2cc1C` gave SMN2 splice up inactive[9.22 µM].
For Nn1c(SCc2ccccc2F)nnc1-c1cccnc1 the results were Rab9 prom act 2.24µM, NPC1 prom act inconclusive, ELG1 genotox inconclusive and FLuc counter inconclusive.
COc1ccc(/C=C\c2onc(C)c2S(=O)(=O)N2CCC(C(=O)NCCC(C)C)CC2)cc1 was read as Rab9 prom act 6.31µM, NPC1 prom act inactive, ELG1 genotox inactive, FLuc counter inactive and SMN2 splice up inactive.
Screening O=C(Nc1nc(-c2cccs2)c(-c2cccs2)s1)C1CCCC1 returned Rab9 prom act inactive, NPC1 prom act inactive, ELG1 genotox inactive, FLuc counter inconclusive and SMN2 splice up inactive.
For CCOC(=O)c1cccc(NC(=O)c2ccc3c(Cl)c4c(nc3c2)CCC4)c1 the results were FLuc counter 0.3µM and SMN2 splice up inactive.
S=C(NCCc1ccccc1)NCc1cccs1 was read as Rab9 prom act inconclusive, NPC1 prom act inconclusive, ELG1 genotox inconclusive, FLuc counter inconclusive and SMN2 splice up 10µM.
COc1ccc(OC)c(NC(=O)C2=C(C)C(=O)OC23CCN(C(C)C)CC3)c1 was read as FLuc counter inactive.
For COc1ccc(-n2c(=O)c(CCc3ccccc3)nc3cnc(N4CCNCC4)nc32)cc1 the results were SMN2 splice up inactive.
CCCCCC(=O)Nc1ccc(-c2csc(N)n2)cc1 was read as Rab9 prom act inconclusive, NPC1 prom act inactive, ELG1 genotox inconclusive and FLuc counter 17µM.
`O=C(CN1C(=O)NC2(CCOc3ccccc32)C1=O)NCCc1ccccc1` (centres undefined) gave ELG1 genotox inactive.
`O=C(N/N=C\c1ccoc1)c1ccco1` gave Rab9 prom act inactive, NPC1 prom act inactive, ELG1 genotox inactive and FLuc counter inactive.
Screening Cc1ccc(C(=O)Nc2ccc3c(c2)C(=O)N(CC2CCCO2)C3=O)cc1 (centres undefined) returned Rab9 prom act inactive, NPC1 prom act inactive, ELG1 genotox inactive and FLuc counter 4.78µM.
For CN(C)c1ccc(N=Nc2ccccc2C(=O)OCC(=O)NCC2CCCCC2)cc1 the results were Rab9 prom act inactive, NPC1 prom act inactive, ELG1 genotox inactive, FLuc counter 4.78µM and SMN2 splice up inactive.
`O=C1C2C3c4ccccc4C(c4ccccc43)C2C(=O)N1c1nc(-c2ccccc2)cs1` (centres undefined) gave Rab9 prom act inactive, NPC1 prom act inactive, ELG1 genotox inactive, FLuc counter inactive and SMN2 splice up inactive.
For COCc1c(C(=O)N2CCc3ccccc32)oc2ccccc12 the results were Rab9 prom act inactive, NPC1 prom act inactive, ELG1 genotox inactive and FLuc counter inconclusive.
For CCOC(=O)c1ccc(-c2ccc(C=O)o2)cc1 the results were Rab9 prom act inconclusive, NPC1 prom act inconclusive, ELG1 genotox inconclusive and FLuc counter 24µM.
CCN1C(=O)/C(=C/C=C2/SCCN2C)SC1=S was read as Rab9 prom act 0.45µM, NPC1 prom act 0.45µM, ELG1 genotox inconclusive, FLuc counter 0.85µM and SMN2 splice up inconclusive.
`CCOc1ccc(/C=N/NC(=O)c2ccoc2C)cc1OC` gave Rab9 prom act 3.5µM, NPC1 prom act inconclusive, ELG1 genotox 18µM and FLuc counter inconclusive.
Screening Cc1cc(C(=O)CSc2nc3ccccc3[nH]2)c(C)n1C returned Rab9 prom act 0.447µM, NPC1 prom act 0.398µM, ELG1 genotox inconclusive, FLuc counter 3.38µM and SMN2 splice up 3.16µM.
`COc1ccc(C(=O)CNc2cccc(F)c2)cc1` gave Rab9 prom act inactive[1.84 µM], NPC1 prom act inconclusive, ELG1 genotox inconclusive and FLuc counter 11µM.
